N370S GC mod: inhibits or activates N370S mutant glucocerebrosidase; P04062; N370S GC spleen homogenate, 4MU-glucoside fluorescence; Potency, µM (highest dose often 59.4 µM), usual class: inhibitors; 330,000 tested, 0.092% active; AID 2101
TrxR1 inh: rat TrxR1 inhibition. O89049. recombinant rTrxR1, NADPH fluorescence consumption, selenite substrate. Potency, µM (highest dose often 114 µM), usual class: inhibitors. 390,000 tested, 1% active. AID 588453; also: nearly all actives have a fitted effect of over 65% in size
Target sequence (O89049 whole entry, looked up): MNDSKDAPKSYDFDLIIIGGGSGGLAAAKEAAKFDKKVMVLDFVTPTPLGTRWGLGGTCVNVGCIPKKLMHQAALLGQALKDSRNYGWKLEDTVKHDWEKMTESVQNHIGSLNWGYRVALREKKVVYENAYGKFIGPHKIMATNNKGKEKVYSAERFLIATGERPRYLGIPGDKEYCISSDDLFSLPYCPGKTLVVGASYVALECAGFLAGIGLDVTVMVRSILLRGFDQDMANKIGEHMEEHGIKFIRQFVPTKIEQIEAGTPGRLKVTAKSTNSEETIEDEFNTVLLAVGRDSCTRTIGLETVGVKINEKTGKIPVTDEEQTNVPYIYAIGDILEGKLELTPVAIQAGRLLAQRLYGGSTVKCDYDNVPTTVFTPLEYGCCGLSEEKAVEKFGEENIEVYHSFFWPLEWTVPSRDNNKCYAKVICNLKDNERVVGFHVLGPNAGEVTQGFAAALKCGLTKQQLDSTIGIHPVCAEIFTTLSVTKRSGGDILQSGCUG
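Rat TrxR1 (90 nM in the dispensed reagent) was pre-reduced with 400 uM NADPH for 5 min at room temperature, then incubated with compound for 15 min. After 400 uM selenite was added, NADPH fluorescence (Ex 340/Em 450 nm) was followed for 8 min.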
A-T KAP1 phos: candidate therapy for ataxia-telangiectasia | F2112 A-T fibroblasts, KAP-1 phosphorylation AlphaLISA; neocarzinostatin DNA damage 30 min before lysis | Potency, µM (series often up to 57.5 µM), usual class: activators | 320,000 tested, 0.19% active | AID 485349; also: nearly all actives have a fitted effect of over 45% in size
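hTERT-immortalized A-T patient fibroblasts (F2112), 500 cells/well in OPTI-MEM, 1% FBS, got compounds for 60 min, then NCS for 30 min at 37C. Lysates were then assayed for phospho-KAP-1 by AlphaLISA (anti-pKAP1 donor, anti-KAP1 acceptor beads), 6 hr at 25C.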
TrxR1 substrate: substrates of rat thioredoxin reductase 1; O89049; purified TrxR1 substrate turnover, NADPH consumption readout; Potency, µM (series often up to 114 µM); 390,000 tested, 0.01% active; AID 588456; also: nearly all actives have a fitted effect of over 50% in size
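Rat TrxR1, dispensed at 90 nM, was prereduced with 400 uM NADPH (final) for 5 min at ~22 deg C, then incubated with compound 15 min before 400 uM selenite. A first-read NADPH fluorescence drop versus no-compound background flagged substrates.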
Akt phos inh: Akt phosphorylation inhibition | Neuro2A IGF-stimulated pAkt S473 HTRF, 20 min; hits give low values | activity change, % for hits at 50 µM | 360,000 tested, 0.32% active; in the data active = activity change below about -80%; inconclusive = mostly about -51% to -80%
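Single-point screen (50 µM final compound) in Neuro2A cells stimulated 20 min with 6 nM IGF at 37 deg C. After lysis, Ser473-phosphorylated Akt read by HTRF (ex 330 nm, em 615/665 nm) as the 665/615 ratio.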
Pin1 inhibitor: blocks the human prolyl isomerase Pin1 | Pin1 FP peptide displacement, HiFluor488, 10 min | Potency, µM (series often up to 115 µM), most hits filed as inhibitors | 390,000 tested, 0.009% active | Q13526 | AID 504891; active = well fitted inhibition curve with a large enough effect in the polarisation, with a control signal flat, not every such curve was filed as active; inconclusive = small, poorly fitted or top-dose-only effect, or effect the other way, or a change in a side signal; inactive = no such curve, though single readings can be large or run the other way; the % refers to the polarisation
Target sequence (Q13526 whole entry, looked up): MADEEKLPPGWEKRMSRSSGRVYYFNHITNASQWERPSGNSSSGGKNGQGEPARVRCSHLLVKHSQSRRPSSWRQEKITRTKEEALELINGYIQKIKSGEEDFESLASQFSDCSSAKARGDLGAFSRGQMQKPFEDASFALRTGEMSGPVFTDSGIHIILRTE
A number is an active result; [ ] = another dose, or the depositor's remark. An excerpt weighted towards active compounds, which were near 1.4% of everything screened. Unless noted, calls follow the shape of the dose curve; as a rule, active = well fitted curve in the direction sought with a large enough effect; inconclusive = small, poorly fitted or top-dose-only effect, or another doubt; inactive = no such curve, though single readings can be large; an effect the other way counts as inactive or inconclusive.

For CCc1ccc(CNc2ncnc3onc(-c4ccc(Cl)cc4)c23)cc1 the results were TrxR1 inh inactive, TrxR1 substrate inactive and Pin1 inhibitor inactive.
`COC(=O)C1=NN(c2ccc(C)cc2)C2(S1)SC(C(C)=O)=C(C)N2c1ccccc1` (stereo not given) gave N370S GC mod inactive, TrxR1 inh inactive, A-T KAP1 phos inactive, TrxR1 substrate inactive, Akt phos inh inactive and Pin1 inhibitor inactive.
Screening O=C(C1CCCN(Cc2ccccc2F)C1)N1CCc2ccccc2C1 (stereo not given) returned N370S GC mod inactive, TrxR1 inh inactive, A-T KAP1 phos 40µM, TrxR1 substrate inactive, Akt phos inh inactive and Pin1 inhibitor inactive.
`Cn1cncc1CNc1ncnc2ccc(-c3ccc4c(c3)OCO4)cc12` gave Pin1 inhibitor inactive.
COc1ccccc1N(O)C1CC(=O)N(c2ccc(F)cc2)C1=O (stereo not given) was read as N370S GC mod inactive, TrxR1 inh 0.89µM, A-T KAP1 phos inactive, TrxR1 substrate inactive, Akt phos inh inactive and Pin1 inhibitor inactive.
For CCCn1c(C)cc(/C=C(\C#N)C(=O)OCC(=O)NC(=O)NCC)c1C the results were N370S GC mod inactive, TrxR1 inh inactive, A-T KAP1 phos inactive, TrxR1 substrate inactive, Akt phos inh inactive and Pin1 inhibitor inactive.
For FC(F)(F)c1nc(=S)c2ccccc2[nH]1 the results were N370S GC mod inactive, TrxR1 inh 4.5µM, A-T KAP1 phos inactive, TrxR1 substrate inactive, Akt phos inh inactive and Pin1 inhibitor inactive.
`Cc1ccc(N2C(=O)[C@@H]3CSC(c4ccc(F)cc4)N3C2=O)cc1` (stereo not given in full) gave TrxR1 inh inactive, TrxR1 substrate inactive and Pin1 inhibitor inactive.
`Clc1ccccc1Cn1nnc(-c2cccs2)n1` gave N370S GC mod inactive, TrxR1 inh inactive, A-T KAP1 phos inactive, TrxR1 substrate inactive, Akt phos inh inactive and Pin1 inhibitor inactive.
`Cc1cc(C)cc(NC(=O)C2CCC(CNS(=O)(=O)c3ccc4c(c3)C(C)(C)C(=O)N4C)CC2)c1` (stereo not given) gave TrxR1 inh inactive, TrxR1 substrate inactive and Pin1 inhibitor inactive.
For O=C(CS(=O)(=O)c1ccccc1)c1cc2ccccc2oc1=O the results were N370S GC mod inactive, TrxR1 inh 16µM, A-T KAP1 phos inactive, TrxR1 substrate inactive, Akt phos inh inactive and Pin1 inhibitor inactive.
Screening COc1ccc(NC(=O)COC(C)=O)cc1Cl returned N370S GC mod inactive, TrxR1 inh inactive, A-T KAP1 phos inactive, TrxR1 substrate inactive, Akt phos inh inactive and Pin1 inhibitor inactive.
Screening CCN1C/C(=C\c2cccc([N+](=O)[O-])c2)C(=O)/C(=C/c2cccc([N+](=O)[O-])c2)C1 returned N370S GC mod inactive, TrxR1 inh inconclusive, A-T KAP1 phos 22µM, TrxR1 substrate inactive, Akt phos inh inactive and Pin1 inhibitor inactive.
For Nc1ccc(C(=O)OCC(=O)NC2CC2)cc1[N+](=O)[O-] the results were N370S GC mod inactive, TrxR1 inh inactive, A-T KAP1 phos inactive, TrxR1 substrate inactive, Akt phos inh inactive and Pin1 inhibitor inactive.
Screening CCOC(=O)c1c(C)c(C(=O)N2CCN(C(=O)c3ccco3)CC2)c(C)n1C returned N370S GC mod inactive, TrxR1 inh inactive, A-T KAP1 phos inactive, TrxR1 substrate inactive, Akt phos inh inactive and Pin1 inhibitor inactive.
`COc1ccc(C2c3ccc(O)cc3Oc3ncn(CCCO)c(=N)c32)cc1` (stereo not given) gave N370S GC mod inactive, TrxR1 inh inactive, A-T KAP1 phos 25µM, TrxR1 substrate inactive, Akt phos inh inactive and Pin1 inhibitor inactive.
Screening Cc1nc(S(=O)(=O)c2ccc(Cl)cc2)c(N(C)C)o1 returned N370S GC mod inactive, TrxR1 inh 4µM, A-T KAP1 phos inactive, TrxR1 substrate inactive, Akt phos inh inactive and Pin1 inhibitor inactive.
CCOC(=O)c1c(C)[nH]c(C(=O)OCC(=O)NC2CCS(=O)(=O)C2)c1C (stereo not given) was read as N370S GC mod inactive, TrxR1 inh inactive, A-T KAP1 phos inactive, TrxR1 substrate inactive, Akt phos inh -112.5% and Pin1 inhibitor inactive.
`Cc1ccc(C)c(NC(=O)CSc2nnc(CSc3nc(C)cc(C)n3)n2Cc2ccco2)c1` gave N370S GC mod inactive, TrxR1 inh inactive, A-T KAP1 phos inactive, TrxR1 substrate inactive, Akt phos inh -91% and Pin1 inhibitor inactive.
`COc1ccc(N(C(=O)CCl)C(C(=O)NC2CCCCC2)c2cccnc2)cc1` (stereo not given) gave N370S GC mod inactive, TrxR1 inh 15.8µM, A-T KAP1 phos inactive, TrxR1 substrate inactive, Akt phos inh inactive and Pin1 inhibitor inactive.
For O=C(NC(=S)Nc1ccccn1)c1cncc(Br)c1 the results were N370S GC mod inactive, TrxR1 inh inactive, A-T KAP1 phos inactive, TrxR1 substrate inactive, Akt phos inh inactive and Pin1 inhibitor inactive.
O=C(CC(Sc1ccc(Br)cc1)C(=O)O)c1ccc(Br)cc1 (stereo not given) was read as N370S GC mod inactive and A-T KAP1 phos inactive.
For Cc1cc(C(=O)CCl)c(C)n1CCc1ccc(Cl)cc1 the results were N370S GC mod inactive, TrxR1 inh 7.9µM, A-T KAP1 phos inactive, TrxR1 substrate inactive, Akt phos inh inactive and Pin1 inhibitor inactive.
For COc1cccc(C(=O)NC(=S)Nc2ccc(N(C)C)cc2)c1 the results were N370S GC mod inactive, TrxR1 inh 20µM, A-T KAP1 phos inactive, TrxR1 substrate inactive, Akt phos inh inactive and Pin1 inhibitor inactive.
For Cc1cnc(NC(=O)/C=C/c2ccc(Br)o2)s1 the results were N370S GC mod inactive, TrxR1 inh inactive, A-T KAP1 phos inactive, TrxR1 substrate inactive, Akt phos inh inactive and Pin1 inhibitor inactive.
For Cc1cc(C)cc(NC(=O)CCc2nnc3n(CC(C)C)c(=O)c4ccccc4n23)c1 the results were TrxR1 inh inactive, TrxR1 substrate inactive and Pin1 inhibitor inactive.
`Cc1cc(C)cc(NC(=O)C(=O)NCCc2sc(-c3cccc(F)c3)nc2C)c1` gave TrxR1 inh inactive, TrxR1 substrate inactive and Pin1 inhibitor inactive.
